An excerpt weighted towards active compounds, which were near 3.9% of everything screened.
BH1578 lux ind – inducers of Vibrio cholerae quorum light production without autoinducers, primary screen, BH1578 luxS cqsA deficient, single point | V. cholerae BH1578 lux reporter, luminescence, 6 h | activation, % at 18.7 µM | 350,000 tested, 0.16% active | AID 588436, 2011; in the data active means activation mostly above about 9.7%, no sharp cut-off
PrPC TRFRET – inhibitors of human cell surface prion protein PrPC, primary screen, cell-based, TR-FRET. Major prion protein (Homo sapiens), P04156. TR-FRET read-out. inhibition, % at 13.8 µM. 370,000 tested, 0.43% active; in the data active means inhibition above about 24%; further: 0% = median of the test wells and 100% = reference compound wells
GDH-TPI inh – GDH-TPI coupling enzyme inhibitors, primary screen, artefact control for M. tuberculosis FBA inhibitor project, biochemical, absorbance, full deck; GDH-TPI coupled enzyme counterscreen, NADH absorbance; inhibition, % at 4.8 µM; 360,000 tested, 1.2% active; AID 588335, 2011; in the data active means inhibition above about 30%;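 further: 0% = DMSO wells and 100% = wells lacking the enzyme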
FBA Mtb inh – Mtb FBA enzyme inhibitors, primary screen, biochemical, fluorescence, strain H37Rv | Fructose-bisphosphate aldolase (Mycobacterium tuberculosis (strain ATCC 25618 / H37Rv)), … | purified M. tuberculosis FBA, fluorescence read-out | inhibition, % at 1 µM | 360,000 tested, 2.3% active; in the data active means inhibition above about 27%;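 further: 0% = vehicle and 100% = reference inhibitor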
Target sequence (P9WQA3 whole entry, looked up): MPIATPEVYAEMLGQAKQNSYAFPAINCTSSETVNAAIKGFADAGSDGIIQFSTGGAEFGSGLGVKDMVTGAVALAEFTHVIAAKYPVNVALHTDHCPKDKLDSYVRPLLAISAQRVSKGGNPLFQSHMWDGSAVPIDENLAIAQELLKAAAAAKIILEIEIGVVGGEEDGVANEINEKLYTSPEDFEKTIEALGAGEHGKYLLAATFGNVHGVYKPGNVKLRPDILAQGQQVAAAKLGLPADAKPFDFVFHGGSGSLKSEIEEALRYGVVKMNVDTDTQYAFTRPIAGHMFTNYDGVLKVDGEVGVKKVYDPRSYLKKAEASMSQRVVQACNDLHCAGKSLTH
3CLpro inhibitor – SARS-CoV 3CLpro protease inhibitors, primary screen, biochemical, quenched FRET. Replicase polyprotein 1ab (Severe acute respiratory syndrome coronavirus), P0C6X7. recombinant SARS-CoV 3CLpro, quenched FRET peptide cleavage. inhibition, % at 6 µM. 290,000 tested, 0.14% active. AID 1706, 2009; in the data active means inhibition above about 12%
* hit, by the source's call; i = inactive; . = no result shown; + = active, no number.

SMILES | BH1578 lux ind | PrPC TRFRET | GDH-TPI inh | FBA Mtb inh | 3CLpro inhibitor
O=C(O)c1cc2c(s1)-c1ccccc1CC2 | -0.1 | 2.1 | 51.9* | 190.8* | 4.3
Cc1ccc(/C=N/NC(=O)c2ccc3nc[nH]c3c2)o1 | i | -4.4 | 62.8* | 2.2 | -1.6
O=C(NC1CCN(Cc2ccc(Cl)cc2)CC1)c1cn(-c2ccccc2)nc1-c1cccnc1 | i | -11.8 | 6.3 | 0.9 | .
COc1ccc(/C=N/NC(=O)CC(=O)NCc2cccnc2)c(OC)c1 | -3.3 | 3.1 | 17.7 | -1.6 | 4.6
NC(=S)N/N=C/c1ccccc1OCc1cccc(Cl)c1 | -0.1 | . | 41.2* | -0.8 | -1.0
C[C@H]1CCC/C=C/C2C[C@H](O)CC2[C@H](O)/C=C/C(=O)O1 (stereo partly drawn) | -0.8 | . | 3.4 | -0.8 | -3.6
Cc1cccc(NC(=O)c2cc([N+](=O)[O-])ccc2N2CCCCC2)n1 | i | -5.5 | -8.2 | -3.2 | 1.4
CC1(C)CC(=O)C=C(Nc2ccc(S(N)(=O)=O)cc2)C1 | -0.7 | -0.6 | 38.1* | 2.3 | 1.3
CC1Nc2ccccc2C(=O)N1NC(=O)c1ccc(Br)cc1 (stereo not drawn) | -0.5 | -4.3 | -0.3 | 2.2 | 8.1
O=C(/C=C/c1ccco1)NC(=S)Nc1ccccc1 | -0.4 | 4.5 | 40.1* | -1.5 | 1.6
CCC(=O)N1N=C(c2ccc(NS(C)(=O)=O)cc2)CC1c1ccc(C)cc1 (stereo not drawn) | 1.0 | -3.9 | 16.9 | + | 1.5
CC(/C=N/NC(=O)c1cc(C(C)C)[nH]n1)=C\c1ccccc1 | -0.4 | -4.4 | 21.7 | -3.4 | -1.5
O=C(CSc1nnnn1-c1ccccc1)c1ccc(O)cc1O | -0.4 | 5.9 | 42.0* | -7.7 | 1.2
Cc1ccnc2nc(C(=O)Nc3nc4ccccc4s3)nn12 | -0.3 | 3.0 | 41.1* | 6.4 | -2.3
O=C(NC1CC1)c1cc2c(s1)-c1ccccc1OC2 | -0.3 | 6.5 | 23.2 | + | -3.2
O=C1NC(Cc2ccccc2)c2nc3cc(Cl)ccc3c(=O)n2-c2ccccc21 (stereo not drawn) | . | 8.9 | . | . | .
N=c1oc2cc(O)ccc2cc1C(=O)Nc1ccccn1 | . | . | . | . | -3.2
COc1ccc(-c2c(-c3cc(OC)cc(OC)c3)n(C)c3ccc(-c4ccc5[nH]ccc5c4)cc23)cc1 | i | -3.5 | 21.0 | 134.2* | .
COc1ccc(/C=C(\C#N)C(=O)Nc2cccnc2)cc1 | -0.4 | 0.4 | 32.1* | -2.3 | -5.7
C#CCn1c(O)c(N=NC(=O)CNC(=O)/C=C/c2ccccc2)c2ccccc21 | -0.5 | -19.7 | 14.1 | -6.8 | 0.6
Cc1ccc(C(=O)OCC(=O)NCC2CCCO2)c(C)c1 (stereo not drawn) | 0.1 | -1.9 | 0.0 | 0.7 | 5.7
C=C(C)CN1CCN(S(=O)(=O)c2ccc(C)c(N(C)S(=O)(=O)c3ccc(C)cc3)c2C)CC1 | i | 0.5 | -3.0 | -0.2 | 4.9
CO[C@@]12[C@H](COC(N)=O)C3=C(C(=O)C(C)=C(N)C3=O)N1C[C@@H]1N[C@@H]12 | 58.1* | 1.9 | 18.1 | -0.8 | .
O=C1CS/C(=N/N=C/c2c[nH]c3ccccc23)N1 | i | -1.9 | 34.7* | 0.9 | -2.1
Cn1c(NC(=O)/C=C/c2ccccc2)cc(=O)n(C)c1=O | -0.2 | -14.4 | 61.7* | -0.8 | -0.1
COCCCNC(=O)CC1C[C@H](C(=O)N(C(C)C)C(C)C)[C@@]2(C)c3[nH]c4ccccc4c3CCN2C1=O (stereo partly drawn) | -1.0 | 6.5 | 3.8 | 0.5 | .
Cc1ccc(S(=O)(=O)Oc2cccc(/C=N/Nc3ccc(C(=O)O)cc3)c2)cc1 | -0.4 | 8.9 | 31.4* | 3.0 | 4.0
CN(C)CCCNC(=O)/C(=C\C=C\c1ccccc1)NC(=O)c1ccc([N+](=O)[O-])cc1 | -0.6 | -23.7 | 33.7* | -2.1 | -4.2
COc1ccc(-c2c(-c3cc(OC)cc(OC)c3)n(C)c3ccc(-c4ccc(OC)cc4F)cc23)cc1 | -0.7 | 0.7 | 14.1 | 4.9 | .

Screening results from PubChem BioAssay.
